GSH bead fluor = compound fluoresces at 488/530 nm on GSH beads. fluorescence (KMESF) at 10 µM. GSH beads flow cytometry, compound fluorescence 488/530 nm; active compounds read high. 190,000 compounds, 0.25% hits; in the data active = fluorescence above about 89;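 also: glutathione beads carrying GST-tagged Bcl family fusion proteins plus one bare bead set; values are compound well signal with DMSO vehicle wells as background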
RGS8-Gao = human RGS8-Galphao interaction regulation | response (percent of control binding), % at 10 µM | AID 1423 | P09471 | multiplexed bead flow cytometry, RGS8-Galphao binding; actives lie on both sides | 220,000 compounds, 0.34% hits; in the data active = response below about 60% or above about 140%; inactive = in between;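 also: Galphao activated as the GDP aluminium fluoride complex binding bead-coupled RGS8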
Target sequence (P09471 whole entry, looked up): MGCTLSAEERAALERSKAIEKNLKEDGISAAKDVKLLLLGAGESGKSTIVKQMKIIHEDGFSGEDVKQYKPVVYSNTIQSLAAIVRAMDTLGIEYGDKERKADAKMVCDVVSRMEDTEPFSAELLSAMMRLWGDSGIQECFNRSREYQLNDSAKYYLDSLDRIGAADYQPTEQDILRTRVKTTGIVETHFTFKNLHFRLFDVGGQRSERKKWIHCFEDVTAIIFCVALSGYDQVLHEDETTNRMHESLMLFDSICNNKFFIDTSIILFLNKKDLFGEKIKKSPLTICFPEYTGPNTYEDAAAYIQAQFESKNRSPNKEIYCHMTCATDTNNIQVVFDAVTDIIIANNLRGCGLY
RGS7-Gao reg = regulators of human RGS7-Galphao interaction | Multiplexed bead flow cytometry, RGS7-Galphao binding; actives lie on both sides | 220,000 compounds, 0.35% hits | P09471 | binding response (% of control), % at 10 µM | AID 1439; in the data active = binding response below about 49% or above about 150%; inconclusive = no clear call, values can overlap the other calls; inactive = in between;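 also: fluorescent Galphao held in activated GDP-AlF4 state binding bead-coupled RGS7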
RGS16-Gao HTS = modulates binding between human RGS16 and Galphao; 220,000 compounds, 0.38% hits; binding response (% of control), % at 10 µM; bead-based flow cytometry RGS16-Galphao binding, fluorescence; actives lie on both sides; O15492+P09471;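 also: Galphao activated by GDP with aluminum fluoride before binding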
Target sequence (O15492 whole entry, looked up): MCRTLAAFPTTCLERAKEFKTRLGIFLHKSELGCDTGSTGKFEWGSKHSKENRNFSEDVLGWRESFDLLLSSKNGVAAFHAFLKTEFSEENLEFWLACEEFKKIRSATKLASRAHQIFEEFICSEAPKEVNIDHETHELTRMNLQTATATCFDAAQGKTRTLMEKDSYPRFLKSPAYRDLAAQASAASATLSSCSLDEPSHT
Target sequence (P09471 whole entry, looked up): as the sequence (P09471 whole entry, looked up) above
RGS4-Gao reg = human RGS4-Galphao interaction regulation; P09471; Multiplexed bead flow cytometry, RGS4-Galphao binding; actives lie on both sides; binding response (% of control), % at 10 µM; 220,000 compounds, 0.33% hits; in the data active = binding response below about 49% or above about 150%; inactive = in between;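 also: fluorescent Galphao activated with aluminum fluoride binding bead-coupled RGS4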
Avidin bead fluor = avidin bead compound fluorescence profile | Avidin beads, compound fluorescence 488/530 nm, flow cytometry; active compounds read high | fluorescence (KMESF) at 10 µM | 220,000 compounds, 0.38% hits | AID 1775; in the data active = fluorescence above about 47
RGS-Gao = RGS4-Galphao interaction regulator (human). shares compounds with RGS16-Gao HTS. multiplexed bead flow cytometry, RGS–Galpha-o binding. RGS4–Galpha-o binding response, % at 10 µM. 1,600 compounds, 99% hits. AID 1504;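 also: fluorescently labeled Galpha-o bound to GDP with aluminium fluoride binding biotinylated RGS beads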
Avidin counter = biotin-avidin bead binding disruption counter-screen | inhibition, % at 10 µM | shares compounds with RGS16-Gao HTS | 1,700 tested, under 10 active | streptavidin beads, fluorescein-biotin binding, flow cytometry;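 active = inhibition above 50%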;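 also: median green fluorescence of gated singlet beads compared with DMSO control wells; 0% = DMSO wells and 100% = complete loss of bead fluorescence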
RGS8-Gao confirm = confirmation of regulators of human RGS8-Galphao interaction. shares compounds with RGS16-Gao HTS. bead-based flow cytometry RGS8-Galphao binding, fluorescence; actives lie on both sides. binding response (% of control), % at 10 µM. 1,700 compounds, 3% hits; in the data active = binding response below about 72% or above about 130%; inactive = in between;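 also: Galphao activated as GDP AlF4 complex before binding bead RGS8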
RGS7-Gao single = RGS7-Galphao interaction regulation, single point confirmation | bead-based flow cytometry RGS7-Galphao binding; actives lie on both sides | shares compounds with RGS16-Gao HTS | response (percent of control binding), % at 10 µM | AID 1837 | 1,700 compounds, 7.8% hits; in the data active = response below about 75% or above about 130%; inactive = in between;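 also: fluorescent Galphao activated with GDP and aluminum fluoride binding bead-coupled RGS7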
RGS16-Gao single = RGS16-Galphao interaction regulation, single point confirmation | shares compounds with RGS16-Gao HTS | bead-based flow cytometry, RGS16-Galphao binding; actives lie on both sides | response (% of control binding), % at 10 µM | 1,700 compounds, 4% hits | AID 1838; in the data active = response below about 74% or above about 130%; inactive = in between;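 also: Galphao activated as the GDP aluminium fluoride complex binding bead-coupled RGS16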
RGS4-Gao single = confirmation of regulators of human RGS4-Galphao interaction | shares compounds with RGS16-Gao HTS | RGS4-Galphao binding, multiplexed bead flow cytometry; actives lie on both sides | binding response (% of control), % at 10 µM | 1,700 compounds, 4% hits | AID 1840; in the data active = binding response below about 74% or above about 130%; inactive = in between
RGS19-Gao conf = RGS19-Galphao interaction regulation, single point confirmation | bead-based flow cytometry RGS19-Galphao binding; actives lie on both sides | 1,700 compounds, 5% hits | shares compounds with RGS16-Gao HTS | response (percent of control binding), % at 10 µM; in the data active = response below about 50% or above about 160%; inactive = in between;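 also: 100% = no compound control and 0% = blank background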
* marks the source's active call; other numbers are inactive results; [ ] = dose if it differs, or a comment. Only some compounds are listed: those with a hit (about 1.2% of all), similar ones and a draw of the others. Unless noted, no rule for the calls is given here.

`O=S(=O)(CCN1C=CC(C(F)(F)F)=NCC1)c1ccc(Cl)cc1Cl` gave RGS8-Gao 101.1, RGS7-Gao reg inconclusive, RGS16-Gao HTS 103.2, RGS4-Gao reg 103.3 and Avidin bead fluor 6.
Screening COC(=O)Nc1csc2c1NC(=O)CCCC2 returned RGS8-Gao 18.2*, RGS7-Gao reg inconclusive, RGS16-Gao HTS -4.2*, RGS4-Gao reg -9.2*, Avidin bead fluor -1, Avidin counter -0.6, RGS8-Gao confirm 94.7, RGS7-Gao single 83.8, RGS16-Gao single 91.3, RGS4-Gao single 93.0 and RGS19-Gao conf 98.9.
CCC(C)Sc1nc(O)cc(=O)[nH]1 (stereo not drawn) was read as GSH bead fluor 21, RGS8-Gao 89.4, RGS7-Gao reg 248.1*[activator], RGS16-Gao HTS 130.7, RGS4-Gao reg 110.5, Avidin bead fluor 239*, RGS-Gao 110.5*, Avidin counter 2.5, RGS8-Gao confirm 97.8, RGS7-Gao single 104.0, RGS16-Gao single 100.2, RGS4-Gao single 101.2 and RGS19-Gao conf 87.7.
`O=c1cc(CO)[nH]cc1OCc1ccccc1` gave RGS8-Gao 100.7, RGS7-Gao reg inconclusive, RGS16-Gao HTS 99.4, RGS4-Gao reg 99.0 and Avidin bead fluor 4.
`CCOC(=O)C1=C(c2ccccc2)ON(C)C1c1ccccc1` (stereo not drawn) gave GSH bead fluor 5, RGS8-Gao 97.8, RGS7-Gao reg 95.9, RGS16-Gao HTS 100.3, RGS4-Gao reg 98.5 and Avidin bead fluor 13.
CCC(C)NC(=O)C1c2ccccc2C(=O)N(c2ccc(OC)cc2)C1c1ccc(OC)cc1 (stereo not drawn) was read as GSH bead fluor 36, RGS8-Gao 100.3, RGS7-Gao reg 103.7, RGS16-Gao HTS 96.3, RGS4-Gao reg 103.4 and Avidin bead fluor 10.
For COc1ccc(/C=N/n2cnn(Cc3ccccc3Cl)c2=S)cc1 the results were GSH bead fluor 10, RGS8-Gao 14.8*, RGS7-Gao reg inconclusive, RGS16-Gao HTS 12.2*, RGS4-Gao reg 22.9*, Avidin bead fluor 0, Avidin counter -1.8, RGS8-Gao confirm 102.1, RGS7-Gao single 107.3, RGS16-Gao single 101.5, RGS4-Gao single 102.8 and RGS19-Gao conf 97.5.
For CC(=O)c1ccc(N2CCN(C(C)C(=O)NC3CCCc4ccccc43)CC2)cc1 (stereo not drawn) the results were GSH bead fluor 18, RGS8-Gao 100.0, RGS7-Gao reg 97.3, RGS16-Gao HTS 98.9, RGS4-Gao reg 101.4 and Avidin bead fluor 8.
COc1ccccc1-n1cnnc1SCC(=O)c1ccc[nH]1 was read as GSH bead fluor 29, RGS8-Gao 10.0*, RGS7-Gao reg -11.1*, RGS16-Gao HTS -33.6*, RGS4-Gao reg -30.0*, Avidin bead fluor -4, Avidin counter 0.1, RGS8-Gao confirm 95.7, RGS7-Gao single 96.2, RGS16-Gao single 97.2, RGS4-Gao single 98.7 and RGS19-Gao conf 85.0.
`Cc1cc(C)n(-c2ccc(C(=O)Nc3ccc(C)c(S(=O)(=O)N4CCOCC4)c3)cc2)n1` gave RGS8-Gao 99.7, RGS7-Gao reg inconclusive, RGS16-Gao HTS 98.8, RGS4-Gao reg 97.5 and Avidin bead fluor 5.
For COc1ccc(OC)c(/C=C2\SC(=S)N(Cc3cccnc3)C2=O)c1 the results were GSH bead fluor 9, RGS8-Gao 83.5, RGS7-Gao reg 88.0, RGS16-Gao HTS 14.5*, RGS4-Gao reg 88.9, Avidin bead fluor 5, RGS-Gao 88.9*, Avidin counter -0.6, RGS8-Gao confirm 108.1, RGS7-Gao single 112.0, RGS16-Gao single 103.1, RGS4-Gao single 103.3 and RGS19-Gao conf 105.0.
`Nc1nc(-c2ccc(Cl)cc2)cc(C(F)(F)F)n1` gave GSH bead fluor 8, RGS8-Gao 142.1*[activator], RGS7-Gao reg 117.7, RGS16-Gao HTS 280.1, RGS4-Gao reg 126.2, Avidin bead fluor 7, RGS-Gao 126.2*, Avidin counter -2.5, RGS8-Gao confirm 102.5, RGS7-Gao single 150.7*[activator], RGS16-Gao single 111.5, RGS4-Gao single 126.3*[activator] and RGS19-Gao conf 127.9.
Screening CCCC(=O)OC(C(=O)Nc1cc(C(F)(F)F)ccc1Cl)c1ccccc1 (stereo not drawn) returned GSH bead fluor 8, RGS8-Gao 122.3, RGS7-Gao reg 107.3, RGS16-Gao HTS 241.4*[activator], RGS4-Gao reg 106.6, Avidin bead fluor 15, RGS-Gao 106.6*, Avidin counter -0.5, RGS8-Gao confirm 103.6, RGS7-Gao single 102.6, RGS16-Gao single 101.4, RGS4-Gao single 101.8 and RGS19-Gao conf 97.2.
COc1cccc(C(=O)c2c[nH]c(C(=O)NCc3ccco3)c2)c1 was read as GSH bead fluor 39, RGS8-Gao 100.2, RGS7-Gao reg 103.3, RGS16-Gao HTS 105.5, RGS4-Gao reg 105.0 and Avidin bead fluor 5.
For c1ccc(N(c2ccccc2)c2nc(-n3ccnc3)nc(-n3ccnc3)n2)cc1 the results were GSH bead fluor 43, Avidin counter 0.2, RGS8-Gao confirm 101.1, RGS7-Gao single 101.4, RGS16-Gao single 102.3, RGS4-Gao single 100.6 and RGS19-Gao conf 112.9.
For CCCCn1c(=S)[nH]c2c(oc3ccc(Cl)cc32)c1=O the results were GSH bead fluor 21, RGS8-Gao 5.1*, RGS7-Gao reg 7.1*, RGS16-Gao HTS -19.1*, RGS4-Gao reg -5.2*, Avidin bead fluor -3, Avidin counter -2.4, RGS8-Gao confirm 105.7, RGS7-Gao single 108.2, RGS16-Gao single 104.5, RGS4-Gao single 101.1 and RGS19-Gao conf 109.4.
